Bioassay records as filed in PubChem BioAssay.
A selection: hits, their analogues and other compounds. The true share with any hit is near 19%.
AMA1-RON2 inh – AMA1-RON2 (P. falciparum) interaction inhibition; AlphaScreen AMA1-biotinylated RON2 peptide binding; Potency, µM (series often up to 58.2 µM), without a hit: top-dose activity change, negative = inhibition, hits mostly inhibitors; 360,000 compounds, 0.2% hits; AID 720542;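 further: potency means the concentration at half of the fitted maximal effect; 0% = vehicle wells and -100% = peptide control; nearly all actives have a fitted effect of over 45% in size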
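AMA1 (3D7) with his tag at 25 nM final met compounds first, then biotinylated RON2 peptide at 25 nM; detection used donor plus acceptor beads, 10 µg/mL apiece, read by AlphaScreen after 30 min at room temperature.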
Pf growth 48h – inhibits P. falciparum growth in the first generation, 48 h. 310,000 compounds, 5.9% hits. Potency, µM (series often up to 28.7 µM), without a hit: at the top dose activity change, negative = inhibition, usual class: inhibitors. P. falciparum luciferase growth in erythrocytes, 48 h. AID 504832; further: potency means the concentration at half of the fitted maximal effect; on the % scale 0 is the no-effect control and ±100 the full control effect
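Luminescence readout; reporter = integrated firefly luciferase in P. falciparum. RBC culture at 2% hematocrit, 0.1% parasitemia final, 37 C/5% CO2; decreased signal taken as growth inhibition.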
Pf growth 96h – P. falciparum growth inhibition at 96 hour, primary screen for plastid delayed-death inhibitors; 320,000 compounds, 6.9% hits; P. falciparum luciferase reporter growth, 96 h; Potency, µM (top dose mostly 28.7 µM), for the others: top-dose activity change, negative = inhibition, actives largely listed as inhibitors; AID 504834; further: potency means the concentration at half of the fitted maximal effect; on the % scale 0 is the no-effect control and ±100 the full control effect
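Cell-based qHTS: luciferase-tagged P. falciparum in erythrocytes (2% hematocrit, 0.05% parasitemia final) incubated with compounds for 96 hours, 37 C, 5% CO2; luciferase detection reagent then added and luminescence measured.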
Shiga inhibitor – inhibitors of Shiga toxin in Vero cells | Vero cells, Shiga toxin protein synthesis inhibition reporter | inhibition, % at 38.7 µM | 290,000 compounds, 9.2% hits; in the data active means inhibition mostly above about 28%, no sharp cut-off; inactive means mostly below about 43%; further: 0% is about no effect
SARS PLpro yeast – SARS-CoV PLP inhibition in yeast; S. cerevisiae expressing SARS-CoV PLpro, growth rescue; Potency, µM (highest dose often 32.9 µM), for the others: top-dose activity, positive = growth rescue, usual class: activators; 330,000 compounds, 0.19% hits; AID 485353; calls by dose curve; further: potency means the concentration at half of the fitted maximal effect; 0% is about no effect; nearly all actives have a fitted effect of over 55% in size
Cycloheximide cs – counter-screen hit for Shiga toxin inhibitors, cycloheximide; max response, %; 300,000 compounds, 12% hits; cell reporter, cycloheximide protein synthesis inhibition counterscreen; in the data active means max response mostly above about 13%, no sharp cut-off; inactive means mostly below about 14%; further: read at 38.3 µM for the half of the compounds with a filed dose; 0% is about no effect
An asterisk follows results filed as active; u = inconclusive; x = no result shown. Unless noted, the call rests on the fitted dose curve; in most records, active means well fitted curve in the direction sought with a large enough effect; inconclusive means small, poorly fitted or top-dose-only effect, or another doubt; inactive means no such curve, though single readings can be large; an effect the other way counts as inactive or inconclusive.

SMILES	AMA1-RON2 inh	Pf growth 48h	Pf growth 96h	Shiga inhibitor	SARS PLpro yeast	Cycloheximide cs
O=C1COc2ccc(C(=O)COC(=O)c3ncc(Cl)c(Cl)c3Cl)cc2N1	0.0%	44.0%	54.7%	x	0.8%	x
Cc1nc(NC(=O)CSc2nnnn2Cc2ccccc2)sc1C	u	10.2%	28.2%	75.0*	-8.7%	27.8*
O=C1Nc2cc(Cl)cnc2N2CCCC12 (stereo not given)	0.0%	-25.4%	4.15µM*	-15.4	-12.3%	-1.9
C=CCNC(=S)Nc1ccccc1	-5.1%	0.6%	37.8%	-1.7	4.7%	-2.9
O=C(NCc1cccnc1)c1noc2c1CCCCC2	15.9%	11.7%	42.6%	55.2	-2.8%	3.5
CS(=O)(=O)N1Cc2ccccc2CC1C(=O)OCC(=O)NCCc1ccc(S(N)(=O)=O)cc1 (stereo not given)	-7.2%	x	x	x	-5.9%	x
O=C1c2ccccc2C(=O)N1CCc1ccccc1	-3.8%	x	x	x	x	x
COCCCNc1oc(-c2ccccc2OC)nc1C#N	-2.6%	-23.8%	162.0%	53.2	-4.8%	4.3
O=C1CSC(=S)N1c1cccc(F)c1	-17.7%	27.1%	10.4µM*	-3.3	2.7%	2.4
O=C(CNCc1ccco1)Nc1ccc(Oc2ccccc2)cc1	-6.0%	15.2%	u	66.8	-1.0%	13.0
CCCN(Cc1nc2cc(Cl)ccc2c(=O)[nH]1)C(=O)c1ccc(S(=O)(=O)N2CCCC2)cc1	73.2%	u	u	x	1.2%	x
CCOC(=O)[C@H]1[C@H]2COc3ccc(Br)cc3[C@@H]2N2C(=O)CN(Cc3ccc(Cl)cc3)C(=O)[C@@]12C	-2.3%	x	x	x	-4.9%	x
C/C(Cn1cnc([N+](=O)[O-])n1)=N\NC(=O)c1ccccc1	18.7%	40.3%	-0.8%	57.1*	17.5%	30.1*
COc1ccc(CN(C(=O)c2ccco2)c2ccccc2)cc1	2.1%	-25.5%	4.4%	13.9	29.1%	0.3
Cc1occc1C(=O)NNC(=S)NCc1ccccc1	27.8%	14.0%	38.7%	-8.7	-0.1%	-0.5
Cc1cc(-c2ccc(C)c(S(=O)(=O)NCC3CCN(Cc4ccccc4F)CC3)c2)on1	-6.0%	u	-13.6%	2.7	-4.6%	-3.2
COc1ccc(Cc2[nH]n3c(=O)cc(C(C)C)nc3c2-c2ccccc2)cc1	70.1%	u	104.4%	-16.8	0.8%	-4.1
O=C(c1cccc(S(=O)(=O)N2CCc3ccccc32)c1)N1CCN(c2ccccc2)CC1	u	u	10.4µM*	x	-1.1%	x
O=C(Nc1ccccc1)Nc1ccc(Oc2cccnc2)nc1	11.6%	167.7%	21.8%	39.3*	-1.0%	41.8*
COc1cccc(NC(=O)CSc2nc(C)cs2)c1	10.2%	16.7%	x	20.8	-6.8%	14.3
C/C(=N\Nc1nc(-c2ccccc2O)nc2ccccc12)c1ccccc1	18.9%	0.522µM*	u	22.6	-0.7%	2.3
CC(=O)c1ccc(NC(=O)Nc2cccnc2)cc1	3.5%	-27.0%	-89.0%	23.3	13.2%	27.9*
CC(C)C(NS(=O)(=O)c1ccccc1)C(=O)OCc1cc([N+](=O)[O-])cc2c1OCOC2 (stereo not given)	-4.5%	13.8%	0.0%	4.8	-4.8%	-2.8
O=C(CN1CCOCC1)NNC(=S)Nc1ccccc1	53.9%	-20.3%	13.1µM*	2.0	-0.6%	1.1
CN(C)C(CNC(=O)CSc1nc2ccccc2c(=O)n1Cc1ccco1)c1ccccc1 (stereo not given)	0.2%	u	u	x	-3.1%	x
CC(=O)Nc1ccc(CNc2nc3cc(-c4ccc(F)cc4)sc3c(=O)n2C)cc1	13.4%	x	x	x	x	x
Cc1cc(NC(=O)CSC2=NS(=O)(=O)c3ccccc3N2)no1	5.5%	-27.5%	-1.5%	x	-5.7%	x
COc1ccc(-c2csc(Nc3cccc(C)n3)n2)cc1	-6.4%	146.2%	u	70.6*	-4.1%	37.9*
COc1ccc(N2CC(C(=O)Nc3c4c(nn3-c3ccc(OC)cc3)CS(=O)(=O)C4)CC2=O)cc1 (stereo not given)	32.4%	-5.2%	-9.8%	-5.5	-6.5%	-3.2
